Measured values taken from PubChem BioAssay (Tox21).
“And” between values parts separate entries of the source, which are not always exact repeats. Equal entries are not always repeated. Results filed as inconclusive are left out. The source made the active and inactive calls. Unless noted, calls come from the whole dose curve; as a rule, active = well fitted curve in the direction sought with a large enough effect in the repeat runs; inconclusive = weak or mixed curves; inactive = no such curve, though single readings can be large; an effect the other way counts as inactive or inconclusive.

How the values were obtained:
[1] = qHTS assay to identify small molecule agonists of H2AX (AID 1224845; active = well fitted activation curve with a large enough effect in the signal ratio in the repeat runs, not every such curve was filed as active; the % refers to the signal ratio)
In short: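 Wild-type CHO-K1 cells, plated overnight, exposed 3hr at 37C to 15 concentrations (0.76% DMSO final). Lysed, then HTRF anti-pH2AX (S139) cryptate and anti-H2AX-d2 antibodies, 24 hr room temperature; 665/620 nm emission read.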

[2] = qHTS assay to identify small molecule agonists of the hypoxia (HIF-1) signaling pathway (AID 1224846; active = well fitted activation curve with a large enough effect in the signal ratio in the repeat runs, not every such curve was filed as active; the % refers to the signal ratio)
In short: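 Reporter induction in HRE-bla ME-180 cells is taken as agonism: cells sit 5 hrs after plating, receive compounds or DMSO only, incubate 17 hrs at 37C under 5% CO2, and are loaded with CCF4-AM for beta-lactamase FRET measurement.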

[3] = qHTS assay to identify small molecule agonists of H2AX - cell viability counter screen (AID 1224847; calls by dose curve; note: top concentration of the series differs between compounds; nearly all actives have a fitted effect of over 30% in size)
In short: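 For this counter screen, overnight-attached CHO-K1 cells received test compounds (15 concentrations, 0.76% DMSO final); 3 hr later at 37C, CellTiter-Glo reagent was added and luminescence recorded after 30 min at room temperature.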

[4] = qHTS assay to identify small molecule antagonists of the estrogen related receptor (ERR) signaling pathway from Tox21 library (AID 1224848); note: nearly all actives have a fitted effect of over 50% in size
In short: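 Quantitative high-throughput format: ERR reporter cells (2,000/well) pre-incubated 6 h, treated 18 h at 37 C with compounds in DMSO alongside positive and negative controls, then read by ONE-Glo luminescence.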

[5] = qHTS assay to identify small molecule agonists of the estrogen related receptor (ERR) signaling pathway from Tox21 library (AID 1224849; calls by dose curve; note: nearly all actives have a fitted effect of over 15% in size); conditions: ERR reporter cell line, ONE-Glo luciferase, 18 h
In short: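 Tox21 compounds tested for ERR agonism in an NTP reporter cell line: 18 h treatment at 37 C, then ONE-Glo luminescence.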

[6] = qHTS RealTime-Glo MT Cell Viability Assay in HepG2 cells - 24 hour (AID 1224867); note: nearly all actives have a fitted effect of over 50% in size
In short: (§1)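 HepG2 cells (600/well) were dispensed with RealTime-Glo reagents, incubated 5 h at 37 °C, then treated with compounds in DMSO for up to 40 h. Nonlytic NanoLuc luminescence reflecting viable cells was read at each stated time point.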

[7] = qHTS RealTime-Glo MT Cell Viability Assay in HEK293 cells - 32 hour (AID 1224868); note: top concentration of the series differs between compounds; nearly all actives have a fitted effect of over 50% in size
In short: (§2)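 HEK293 cells seeded with NanoLuc/prosubstrate reagent, rested 5 h at 37 C, then dosed and kept at 37 C up to 40 h. Nonlytic real-time luminescence from viable cells read at 0, 8, 16, 24, 32 and 40 h.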

[8] = A CellTox Green Cytotoxicity Assay to monitor cytotoxicity in HEK293 cells - 0 hour (AID 1224869); note: nearly all actives have a fitted effect of over 50% in size
In short: (§3)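 Tox21 screen in HEK293: membrane-impermeant cyanine dye fluoresces on binding dead-cell DNA; compound pinned 5 h post-seeding, plates held at 37 C, signal read repeatedly through 40 h.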

[9] = qHTS RealTime-Glo MT Cell Viability Assay in HepG2 cells - 40 hour (AID 1224870); note: nearly all actives have a fitted effect of over 50% in size
In short: (§4)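 HepG2 cells (600/well) mixed with RealTime-Glo MT reagent, settled 5 h at 37 C/5% CO2 before compound addition. Nonlytic NanoLuc luminescence from viable-cell prosubstrate reduction read repeatedly during 40 h treatment at 37 C.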

[10] = qHTS RealTime-Glo MT Cell Viability Assay in HEK293 cells - 16 hour (AID 1224872)
In short: as §2

[11] = qHTS RealTime-Glo MT Cell Viability Assay in HepG2 cells - 8 hour (AID 1224873); note: nearly all actives have a fitted effect of over 55% in size
In short: as §4

[12] = qHTS RealTime-Glo MT Cell Viability Assay in HEK293 cells - 40 hour (AID 1224874); conditions: RealTime-Glo luminescence; max response: active compounds read low; note: nearly all actives have a fitted effect of over 50% in size
In short: (§5)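 HEK293 + NanoLuc + prosubstrate, 600 cells/well; 5 h, 37 C/5% CO2; compound 23 nL in DMSO by pintool; 37 C; luminescence read at 0, 8, 16, 24, 32 and 40 h time points.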

[13] = A CellTox Green Cytotoxicity Assay to monitor cytotoxicity in HEK293 cells - 24 hour (AID 1224875); note: nearly all actives have a fitted effect of over 45% in size
In short: as §3

[14] = A CellTox Green Cytotoxicity Assay to monitor cytotoxicity in HepG2 cells - 16 hour (AID 1224876); note: nearly all actives have a fitted effect of over 45% in size
In short: (§6)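 Measurements at 0, 8, 16, 24, 32 and 40 h of treatment captured CellTox Green fluorescence in HepG2 cells that had been co-plated with reagent and preincubated 5 h at 37 C/5% CO2.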

[15] = qHTS RealTime-Glo MT Cell Viability Assay in HepG2 cells - 32 hour (AID 1224877); note: nearly all actives have a fitted effect of over 55% in size
In short: as §1

[16] = A CellTox Green Cytotoxicity Assay to monitor cytotoxicity in HepG2 cells - 24 hour (AID 1224878); note: nearly all actives have a fitted effect of over 45% in size
In short: as §6

[17] = qHTS RealTime-Glo MT Cell Viability Assay in HEK293 cells - 0 hour (AID 1224880); note: top concentration of the series differs between compounds; nearly all actives have a fitted effect of over 45% in size
In short: as §5

[18] = A CellTox Green Cytotoxicity Assay to monitor cytotoxicity in HEK293 cells - 32 hour (AID 1224881); note: nearly all actives have a fitted effect of over 40% in size
In short: as §3

[19] = A CellTox Green Cytotoxicity Assay to monitor cytotoxicity in HEK293 cells - 40 hour (AID 1224871); note: nearly all actives have a fitted effect of over 45% in size
In short: as §3

[20] = A CellTox Green Cytotoxicity Assay to monitor cytotoxicity in HepG2 cells - 40 hour (AID 1224879); note: nearly all actives have a fitted effect of over 40% in size
In short: as §6
% is set by controls: 0 for no effect and ±100 for the full control effect.

O=c1cc[nH]c(=O)[nH]1
inactive: Potency [1] | outcome [2] | Potency [3] | Potency [4] | activity change, positive = activation ([5]; at 42.5 µM (top of the series)) 5.28% | activity change, positive = activation ([5]; at 92.4 µM (top of the series)) 0.687% | outcome [6] | Potency [7] | Potency [8] | outcome [9] | Potency [10] | outcome [11] | max response [12] -9.27% and 1.51% | Potency [13] | Potency [14] | outcome [15] | Potency [16] | Potency [17] | Potency [18]

C=CCOC(=O)CC(C)C
inactive: Potency [1] | outcome [2] | Potency [3] | Potency [4] | activity change, positive = activation ([5]; at 92.4 µM (top of the series)) 8.22% and 2.25% | outcome [6] | Potency [7] | Potency [8] | outcome [9] | Potency [19] | Potency [10] | outcome [11] | max response [12] 4.01% and 4.38% | Potency [13] | Potency [14] | outcome [15] | Potency [20] | Potency [17] | Potency [18]

Oc1cccc(O)c1
inactive: Potency [1] | outcome [2] | Potency [3] | Potency [4] | activity change, positive = activation ([5]; at 42.5 µM (top of the series)) 6.02% | activity change, positive = activation ([5]; at 92.4 µM (top of the series)) -15.4% and -1.21% | outcome [6] | Potency [7] | Potency [8] | outcome [9] | Potency [19] | Potency [10] | outcome [11] | max response [12] -0.181% and -6.38% and 1.58% | Potency [13] | outcome [15] | Potency [20] | Potency [17] | Potency [18]

CCOCCO
inactive: Potency [1] | outcome [2] | Potency [3] | outcome [6] | Potency [7] | Potency [8] | outcome [9] | Potency [19] | Potency [10] | outcome [11] | max response [12] 1.5% and 7.11% | Potency [13] | Potency [14] | outcome [15] | Potency [17] | Potency [18]

OC[C@@H](O)[C@@H](O)[C@H](O)[C@H](O)CO
inactive: Potency [1] | outcome [2] | Potency [3] | Potency [4] | activity change, positive = activation ([5]; at 42.5 µM (top of the series)) 2.34% | activity change, positive = activation ([5]; at 92.4 µM (top of the series)) 1.3% and 3.91% | outcome [6] | Potency [7] | Potency [8] | outcome [9] | Potency [10] | outcome [11] | max response [12] 5.62% and 0.187% and 10.1% | Potency [13] | Potency [14] | outcome [15] | Potency [17] | Potency [18]

CCCCCCCC(=O)OCC(O)CO (configuration not stated)
inactive: Potency [1] | outcome [2] | Potency [3] | Potency [4] | activity change, positive = activation ([5]; at 92.4 µM (top of the series)) 1.37% | outcome [6] | Potency [7] | Potency [8] | outcome [9] | Potency [19] | Potency [10] | outcome [11] | max response [12] 11.2% and -0.735% | Potency [13] | outcome [15] | Potency [16] | Potency [17] | Potency [18]

C=C(C)C(N)=O
inactive: Potency [1] | outcome [2] | Potency [3] | Potency [4] | activity change, positive = activation ([5]; at 92.4 µM (top of the series)) 10.9% and 3.35% | outcome [6] | Potency [7] | Potency [8] | outcome [9] | Potency [10] | outcome [11] | max response [12] 4.84% and 13.1% | Potency [13] | outcome [15] | Potency [20] | Potency [17] | Potency [18]

O=[N+]([O-])c1ccc(O)cc1
inactive: Potency [1] | outcome [2] | Potency [3] | outcome [6] | Potency [7] | Potency [8] | outcome [9] | Potency [19] | Potency [10] | outcome [11] | max response [12] -24.7% and -8.36% and 4.76% | Potency [13] | Potency [14] | outcome [15] | Potency [16] | Potency [20] | Potency [17] | Potency [18]

CCCCNC(=O)NS(=O)(=O)c1ccc(N)cc1
inactive: Potency [1] | outcome [2] | Potency [3] | Potency [4] | activity change, positive = activation ([5]; at 42.5 µM (top of the series)) -4% | activity change, positive = activation ([5]; at 92.4 µM (top of the series)) 2.9% | outcome [6] | Potency [7] | Potency [8] | outcome [9] | Potency [10] | outcome [11] | max response [12] 3.02% and 10% | Potency [13] | outcome [15] | Potency [16] | Potency [20] | Potency [17] | Potency [18]

O=C(O)CN(CC(=O)O)CC(=O)O
inactive: Potency [1] | outcome [2] | Potency [3] | Potency [4] | activity change, positive = activation ([5]; at 92.4 µM (top of the series)) 0.123% and 2.89% | Potency [7] | Potency [8] | outcome [9] | Potency [19] | Potency [10] | outcome [11] | max response [12] 3.36% and 17.8% | Potency [13] | Potency [14] | outcome [15] | Potency [20] | Potency [17] | Potency [18]

CC(O)COc1ccccc1 (configuration not stated)
inactive: Potency [1] | outcome [2] | Potency [3] | outcome [6] | Potency [7] | Potency [8] | outcome [9] | Potency [19] | Potency [10] | outcome [11] | max response [12] 1.14% and -0.457% and -1.74% | Potency [13] | Potency [14] | outcome [15] | Potency [17] | Potency [18]

CC(C)CC(C)CC(O)CC(C)C (configuration not stated)
inactive: Potency [1] | outcome [2] | Potency [3] | Potency [4] | activity change, positive = activation ([5]; at 92.4 µM (top of the series)) 3.18% and 4.59% | outcome [6] | Potency [7] | Potency [8] | outcome [9] | Potency [19] | Potency [10] | outcome [11] | max response [12] -0.631% and 5.18% | Potency [13] | Potency [14] | outcome [15] | Potency [16] | Potency [20] | Potency [17] | Potency [18]
